Reference: PubChem BioAssay (NCATS)
Results filed as inconclusive are left out. Unmarked numbers belong to inactive results. The source made the active and inactive calls. The call rests on the fitted dose curve; in most records, active means well fitted cell-killing curve with a large enough effect; inconclusive means small, poorly fitted or top-dose-only effect; inactive means no such curve, though single readings can be large or run the other way.

Assay: qHTS of pediatric cancer cell lines to identify multiple opportunities for drug repurposing: Primary screen for Rh41 cells (AID 1347108); further: nearly all actives have a fitted effect of over 70% in size;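 on activity change, negative = cytotoxic: luminescence drop marks cytotoxic hits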
Settings: Rh41 rhabdomyosarcoma viability, CellTiter-Glo luminescence, 48 h; series mostly up to 46 µM; activity change, negative = cytotoxic: at the top concentration
How it was run: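 Cells seeded at 500-1,000 cells/well in growth media, rested 5 hours at 37 degrees C, 5% CO2, then dosed; MIPE compounds at 11-point (from 0.78 nM) and NPC at 8-point (from 0.59 nM) final concentrations. Viability by CellTiter-Glo luminescence after 48 hours.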
Potency means the concentration at half of the fitted maximal effect.

Structure (SMILES) | activity change, negative = cytotoxic | Potency
Nc1cc(=O)[nH]c(N)n1 | 14.2% | –
Nc1ccc(S(=O)(=O)Nc2nccs2)cc1 | 27.4% | –
C[C@H](N)[C@H](O)c1cccc(O)c1 | 23.7% | –
C[C@@H](O)[C@H](N)C(=O)O | 10.6% [at 16.1 µM] | –
Cc1cc(CC(=O)O)n(C)c1C(=O)c1ccc(Cl)cc1 | 30.9% | –
NC1CCN(c2cccc(Cl)n2)CC1 | 15.6% | –
O=Cc1ccccc1C=O | 17.5% | –
COc1ccccc1O | 35.4% [at 92.7 µM] | –
CC1(C)Oc2ccc(C#N)cc2[C@@H](N2CCCC2=O)[C@@H]1O | 14.7% | –
CCN(CC)C(=O)Nc1ccc(OCC(O)CNC(C)(C)C)c(C(C)=O)c1 (stereo not drawn) | 25.7% | –
CC(C)(C(=O)O)c1ccc(C(O)CCCN2CCC(C(O)(c3ccccc3)c3ccccc3)CC2)cc1 (stereo not drawn) | 17.8% | –
CCCCCCCCCCCCOS(=O)(=O)O | 22.7% | –
NCCNCCNCCNCCN | 10.3% [at 9.22 µM] | –
Cc1cc2c(cc1S(N)(=O)=O)S(=O)(=O)CCC2 | 22.7% | –
CNCC(O)c1ccc(O)c(O)c1 (stereo not drawn) | -19.8% | –
COc1cc(C)c(Cc2cnc(N)nc2N)cc1OC | 13.6% | –
C[C@H](NC(CCc1ccccc1)C(=O)O)C(=O)N1CCC[C@H]1C(=O)O (stereo partly drawn) | 13.3% | –

Structure (SMILES) | activity change, negative = cytotoxic | Potency
CCN(CC)CCNC(C(=O)OCCC(C)C)c1ccccc1 (stereo not drawn) | 9.78% | –
NC(=O)NNc1ccccc1 | 6.43% | –
CC[C@H]1CN2CCc3cc(OC)c(OC)cc3[C@@H]2C[C@@H]1C[C@H]1NCCc2cc(OC)c(OC)cc21 | – | 3.76 µM (active)
Cc1cc2nc3c(=O)[nH]c(=O)nc-3n(C[C@H](O)[C@H](O)[C@H](O)CO)c2cc1C | 7.29% [at 16.1 µM] | –
O=C(O)c1ccccc1-c1ccc(C(F)(F)F)cc1 | 22.5% | –
CC1=C(CC(=O)O)c2cc(F)ccc2/C1=C\c1ccc(S(C)(=O)=O)cc1 | -2.76% | –
Cc1ccc(C(C)C)cc2c(C)ccc1-2 | 31.7% | –
O=C1Nc2ccc(Cl)cc2[C@@](C#CC2CC2)(C(F)(F)F)O1 | 14.3% | –
O=S(=O)(O)NC1CCCCC1 | 33.1% | –
C[C@H]1O[C@H](O[C@H]2[C@H](O)[C@@H](O)[C@@H](O[C@H]3[C@H](O)[C@@H](O)[C@H](O)O[C@@H]3CO)O[C@@H]2CO)[C@H](O)[C@@H](O)[C@@H]1N[C@H]1C=C(CO)[C@@H](O)[C@H](O)[C@H]1O | 5.07% | –
COc1ccc2cc1Oc1cc3c(cc1OC)CC[N+](C)(C)[C@H]3Cc1ccc(cc1)Oc1c(OC)c(OC)cc3c1[C@@H](C2)[N+](C)(C)CC3 | 25.8% | –
O=C1O[C@H](CO)[C@@H](O)[C@H](O)[C@H]1O | 14.1% | –
Oc1ccc(C(O)CNCCCCCCNCC(O)c2ccc(O)c(O)c2)cc1O (stereo not drawn) | 10.3% | –
CC1=C(/C=C/C(C)=C/C=C/C(C)=C/C(=O)O)C(C)(C)CCC1 | -8.06% | –
CC1(C)CO[C@@H](CC(=O)O)CN1 | 26% | –
O=C(O)COc1nn(Cc2ccccc2)c2ccccc12 | 18.3% | –
